The values that follow come from PubChem BioAssay (EPA / NIEHS).

Inconclusive results are not listed. Active and inactive are the calls of the source. Rule for the calls: active = hit-call score of the fitted dose curve at least 0.9, where 1 is the maximum; inconclusive = response in the unintended direction; inactive = score below 0.9.

By AC50 is commonly meant the midpoint of the concentration-response curve, whichever way the signal moves.

Estrogen receptor (Homo sapiens), sequence (P03372 whole entry, looked up): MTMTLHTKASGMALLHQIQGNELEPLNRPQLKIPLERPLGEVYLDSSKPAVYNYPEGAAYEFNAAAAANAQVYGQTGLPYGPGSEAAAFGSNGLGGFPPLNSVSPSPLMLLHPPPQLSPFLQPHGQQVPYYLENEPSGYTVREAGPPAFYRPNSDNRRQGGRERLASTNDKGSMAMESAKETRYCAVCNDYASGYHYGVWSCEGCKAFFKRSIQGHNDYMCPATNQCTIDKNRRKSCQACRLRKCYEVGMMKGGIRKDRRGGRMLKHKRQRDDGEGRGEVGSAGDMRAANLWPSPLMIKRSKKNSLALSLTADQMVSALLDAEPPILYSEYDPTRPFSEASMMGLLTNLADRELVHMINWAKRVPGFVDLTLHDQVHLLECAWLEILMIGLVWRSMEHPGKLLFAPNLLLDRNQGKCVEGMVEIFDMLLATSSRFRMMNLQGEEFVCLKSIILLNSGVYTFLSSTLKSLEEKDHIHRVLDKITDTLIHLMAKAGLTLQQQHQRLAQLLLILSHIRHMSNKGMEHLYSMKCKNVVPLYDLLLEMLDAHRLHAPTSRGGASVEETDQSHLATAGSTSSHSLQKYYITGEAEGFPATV

For one assay, the target named is Estrogen receptor (Homo sapiens) (UniProt P03372). As to the kind of experiment: NVS_NR_hER: NovaScreen (NVS) Nuclear Receptor Binding Assay for human Estrogen Receptor (ER) (AID 2283348). The method, boiled down:
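Scintillation signal from bound radioligand was measured 18 hours after chemical addition to cell-free MCF7 protein extracts, with DMSO as baseline. Activity was scored as signal loss; compounds ran first at 25 uM in duplicate.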
Take `COC(=O)C1=C(C)NC(C)=C(C(=O)OCCN(C)Cc2ccccc2)C1c1cccc([N+](=O)[O-])c1` (configuration not stated): the AC50 was 9.13 µM (active).

In the case of `O=C(COc1ccc(Cl)cc1)N1CCN(Cc2ccc3c(c2)OCO3)CC1`, the molecule was classed as inactive.

`CCCC(=O)c1cc(O)c(O)cc1O`: the AC50 was 7.55 µM (active).

Regarding `CNCCCC12CCC(c3ccccc31)c1ccccc12`, the outcome was inactive.

Take `Cc1cc(C2(c3cc(C)c(O)cc3C)OS(=O)(=O)c3ccccc32)c(C)cc1O`: the AC50 is 5.05 µM (active).

`CCCCCCCCC=O`: the result was inactive.

As for `Clc1ccc2c(c1)C(N1CCNCC1)=Nc1ccccc1O2`, the result was inactive.

With `CC(C)c1cccc(O)c1`, the result was inactive.

Regarding `c1cc(C(c2ccc(OCC3CO3)cc2)c2ccc(OCC3CO3)cc2)ccc1OCC1CO1` (configuration not stated), the molecule was classed as inactive.

For `CC(C)C(C)(C)C(C)(C)C(C)(C)S`, the call was inactive.

`CC(=O)[C@H]1CC[C@H]2[C@@H]3CC=C4C[C@@H](O)CC[C@]4(C)[C@H]3CC[C@]12C`: the molecule was classed as inactive.

Turning to `O=C1c2ccccc2C(=O)N1SC1CCCCC1`, the call was inactive.

Regarding `O=C(O)CCSCCC(=O)O`, the outcome was inactive.

The next assay has the same target. As to the kind of experiment: OT_ER_ERaERa_1440: Odyssey Thera (OT) 24-hour HEK293T Protein-Complementation Assay for Estrogen Receptor-alpha/-alpha Homodimer (AID 2283349).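 Note: hits raise fluorescence above DMSO for agonists and antagonists alike.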 The method, boiled down: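 Protein-fragment complementation between two human ERα ligand-binding domains (aa 310-547) in stably transfected HEK293T cells was monitored after 24 h treatment, using fluorescence intensity relative to vehicle controls.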
As to `CCCCCCCCC`, the outcome was inactive.

Take `CCCCCCCCCCCCCC(=O)O`: the outcome was inactive.

On to `c1ccc(CCCc2ccccn2)cc1`, for which the molecule was called inactive.

With `BrC1CCC(Br)C(Br)CCC(Br)C(Br)CCC1Br` (configuration not stated), the result was inactive.

Consider `Cc1ccc(S)cc1`, for which the outcome was inactive.

With `CCCCOCCOCCOCCOCCO`, the result was inactive.

Take `CCC/C=C/C=O`: the result was inactive.

Take `CCCCc1ccc(N)cc1`: the result was inactive.

For the molecule `CCCCCCCCC=O`, the molecule was called inactive.

`CCCCCCCCCCCCCCCC(=O)OC[C@H](O)[C@H]1OC(=O)C(O)=C1O`: the molecule was classed as inactive.

With `CC(C)c1cccc(O)c1`, the call was inactive.

As to `CC(=O)C=CC1=C(C)CCCC1(C)C`, the molecule was classed as inactive.

`CCCCCCCCCC=O`: the outcome was inactive.

Turning to `CC(C)(N)CO`, the outcome was inactive.

As to `CC(=O)OCCC(C)CC(C)(C)C` (configuration not stated), the molecule was classed as inactive.

For `NC(=O)Nc1ccc(Cl)cc1`, the molecule was classed as inactive.

`CC(C)(C)C(=O)c1ccccc1`: the molecule was classed as inactive.

As for `CC(=O)OCCOC(C)=O`, the molecule was called inactive.

With `O=C1c2ccccc2C(=O)N1SC1CCCCC1`, the outcome was inactive.
